Experiment [1] deals with Glycogen synthase kinase-3 beta (Homo sapiens) (UniProt P49841). The note with it: at 1 µM.
The target in experiment [2] is Homeodomain-interacting protein kinase 1 (Homo sapiens) (UniProt Q86Z02). Particulars: at 0.1 µM.
Experiment [3] shares this target. Particulars: at 1 µM.
Experiment [4] deals with T1, Homeodomain-interacting protein kinase 4 (Homo sapiens) (UniProt Q8NE63).
T1 sequence (whole entry): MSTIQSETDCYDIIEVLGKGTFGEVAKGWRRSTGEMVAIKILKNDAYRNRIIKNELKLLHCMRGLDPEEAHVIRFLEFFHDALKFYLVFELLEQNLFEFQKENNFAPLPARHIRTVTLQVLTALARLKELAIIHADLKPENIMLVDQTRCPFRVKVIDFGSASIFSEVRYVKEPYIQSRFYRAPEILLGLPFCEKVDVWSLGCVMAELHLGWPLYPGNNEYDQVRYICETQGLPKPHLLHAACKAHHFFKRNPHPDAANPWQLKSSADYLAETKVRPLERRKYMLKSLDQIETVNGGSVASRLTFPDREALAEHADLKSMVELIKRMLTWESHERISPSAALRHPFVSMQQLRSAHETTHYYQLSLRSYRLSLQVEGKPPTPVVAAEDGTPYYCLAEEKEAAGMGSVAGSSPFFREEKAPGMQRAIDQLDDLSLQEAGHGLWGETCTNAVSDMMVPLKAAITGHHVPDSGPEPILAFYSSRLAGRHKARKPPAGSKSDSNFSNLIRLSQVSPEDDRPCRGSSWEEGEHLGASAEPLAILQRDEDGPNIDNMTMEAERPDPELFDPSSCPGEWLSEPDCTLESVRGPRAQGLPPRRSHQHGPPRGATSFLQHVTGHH
Particulars: at 0.1 µM.

Experiment [5] deals with T1, Homeodomain-interacting protein kinase 4 (Homo sapiens). Particulars: at 1 µM.
Experiment [6] concerns the target Mitogen-activated protein kinase 9 (Homo sapiens) (UniProt P45984). Particulars: at 0.1 µM.
Experiment [7] shares this target. Particulars: at 1 µM.
The target of experiment [8] is Mitogen-activated protein kinase 1 (Homo sapiens) (UniProt P28482). Particulars: at 0.1 µM.
Mitogen-activated protein kinase 1 (Homo sapiens), sequence (P28482 whole entry): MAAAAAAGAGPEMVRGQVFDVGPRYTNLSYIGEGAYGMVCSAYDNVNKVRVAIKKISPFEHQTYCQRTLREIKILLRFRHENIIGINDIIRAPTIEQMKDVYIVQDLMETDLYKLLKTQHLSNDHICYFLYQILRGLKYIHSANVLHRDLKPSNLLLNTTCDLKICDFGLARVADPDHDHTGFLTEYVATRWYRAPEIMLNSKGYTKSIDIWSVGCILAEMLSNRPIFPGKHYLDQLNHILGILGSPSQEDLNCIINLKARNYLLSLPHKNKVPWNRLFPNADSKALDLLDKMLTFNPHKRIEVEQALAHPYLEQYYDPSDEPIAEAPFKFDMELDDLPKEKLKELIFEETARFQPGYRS
Experiment [9] has the same target. The note with it: at 1 µM.
The target of experiment [10] is Mitogen-activated protein kinase 3 (Homo sapiens) (UniProt P27361). Particulars: at 0.1 µM.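 Further: each value is a mean inhibition figure.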
Mitogen-activated protein kinase 3 (Homo sapiens), sequence (P27361 whole entry): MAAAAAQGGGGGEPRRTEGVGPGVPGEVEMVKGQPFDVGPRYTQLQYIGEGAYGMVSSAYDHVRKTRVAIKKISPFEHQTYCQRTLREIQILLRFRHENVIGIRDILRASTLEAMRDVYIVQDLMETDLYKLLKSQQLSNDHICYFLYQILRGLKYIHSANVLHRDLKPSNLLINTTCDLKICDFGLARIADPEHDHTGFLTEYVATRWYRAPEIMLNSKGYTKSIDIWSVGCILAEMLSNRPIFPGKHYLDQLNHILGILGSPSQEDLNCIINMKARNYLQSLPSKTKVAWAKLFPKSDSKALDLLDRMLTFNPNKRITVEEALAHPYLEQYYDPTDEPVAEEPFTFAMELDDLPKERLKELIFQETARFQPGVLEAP

Homeodomain-interacting protein kinase 1 (Homo sapiens), sequence (Q86Z02 whole entry, looked up): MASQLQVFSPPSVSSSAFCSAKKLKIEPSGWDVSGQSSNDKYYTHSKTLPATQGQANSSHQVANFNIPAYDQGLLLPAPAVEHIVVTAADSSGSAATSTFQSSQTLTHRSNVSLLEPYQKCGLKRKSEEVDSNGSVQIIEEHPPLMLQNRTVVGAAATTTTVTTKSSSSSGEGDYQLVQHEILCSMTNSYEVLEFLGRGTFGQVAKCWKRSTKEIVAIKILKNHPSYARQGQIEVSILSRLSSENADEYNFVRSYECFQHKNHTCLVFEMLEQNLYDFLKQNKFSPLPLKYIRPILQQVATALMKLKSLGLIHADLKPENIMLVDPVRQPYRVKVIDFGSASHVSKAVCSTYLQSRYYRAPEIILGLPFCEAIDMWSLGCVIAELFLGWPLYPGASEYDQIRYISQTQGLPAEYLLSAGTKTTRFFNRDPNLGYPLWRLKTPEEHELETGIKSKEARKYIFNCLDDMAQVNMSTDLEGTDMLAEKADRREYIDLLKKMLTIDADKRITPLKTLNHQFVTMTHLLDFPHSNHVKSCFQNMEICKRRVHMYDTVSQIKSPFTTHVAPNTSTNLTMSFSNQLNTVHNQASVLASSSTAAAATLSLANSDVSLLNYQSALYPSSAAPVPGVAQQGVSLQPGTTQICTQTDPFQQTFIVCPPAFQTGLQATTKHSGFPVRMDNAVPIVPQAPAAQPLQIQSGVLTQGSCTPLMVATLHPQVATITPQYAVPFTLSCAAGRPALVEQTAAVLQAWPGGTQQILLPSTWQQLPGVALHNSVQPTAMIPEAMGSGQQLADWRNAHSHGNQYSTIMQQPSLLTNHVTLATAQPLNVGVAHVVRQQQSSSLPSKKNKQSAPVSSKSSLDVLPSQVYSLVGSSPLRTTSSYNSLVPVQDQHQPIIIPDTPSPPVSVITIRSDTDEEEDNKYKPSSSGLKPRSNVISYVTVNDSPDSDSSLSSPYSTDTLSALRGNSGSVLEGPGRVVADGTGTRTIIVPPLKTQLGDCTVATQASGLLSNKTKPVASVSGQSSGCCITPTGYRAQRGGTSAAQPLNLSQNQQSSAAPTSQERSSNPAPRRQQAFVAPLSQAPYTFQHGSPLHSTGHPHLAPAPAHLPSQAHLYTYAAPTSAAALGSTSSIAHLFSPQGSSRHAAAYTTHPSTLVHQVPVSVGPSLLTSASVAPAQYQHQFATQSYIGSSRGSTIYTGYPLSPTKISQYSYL
Mitogen-activated protein kinase 9 (Homo sapiens), sequence (P45984 whole entry, looked up): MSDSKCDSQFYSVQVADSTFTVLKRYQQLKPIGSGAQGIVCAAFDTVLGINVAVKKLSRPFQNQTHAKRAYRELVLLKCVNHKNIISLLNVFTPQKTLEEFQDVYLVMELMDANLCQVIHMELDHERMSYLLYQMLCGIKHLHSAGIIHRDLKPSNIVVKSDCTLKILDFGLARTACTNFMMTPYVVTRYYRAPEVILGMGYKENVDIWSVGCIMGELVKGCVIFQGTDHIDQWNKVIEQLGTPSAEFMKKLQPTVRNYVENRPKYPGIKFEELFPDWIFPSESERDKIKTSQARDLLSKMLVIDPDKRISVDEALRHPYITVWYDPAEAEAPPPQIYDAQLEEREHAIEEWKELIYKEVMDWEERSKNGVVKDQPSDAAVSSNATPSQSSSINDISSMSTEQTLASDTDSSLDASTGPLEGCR
Glycogen synthase kinase-3 beta (Homo sapiens), sequence (P49841 whole entry, looked up): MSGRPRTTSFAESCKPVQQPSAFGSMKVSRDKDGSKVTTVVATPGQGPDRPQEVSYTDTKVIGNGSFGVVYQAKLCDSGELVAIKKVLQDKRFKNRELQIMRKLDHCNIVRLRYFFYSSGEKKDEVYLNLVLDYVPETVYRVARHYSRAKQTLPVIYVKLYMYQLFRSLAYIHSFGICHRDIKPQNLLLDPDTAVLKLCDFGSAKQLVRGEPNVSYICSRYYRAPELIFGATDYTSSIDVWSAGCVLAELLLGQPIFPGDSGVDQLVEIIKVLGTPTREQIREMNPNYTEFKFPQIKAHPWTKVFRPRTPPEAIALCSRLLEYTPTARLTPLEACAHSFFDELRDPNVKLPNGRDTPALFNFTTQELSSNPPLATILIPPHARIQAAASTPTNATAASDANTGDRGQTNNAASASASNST

As for `c1ccc(Cc2nc3ccc(Nc4ncnc5ccccc45)cc3[nH]2)cc1`, the inhibition (commonly the drop in the measured response relative to a control, in per cent) in experiment [1] is 7.73%; in [2] it was 6.99%; in experiment [3] it was 9.6%; in [4] it was 4.87%; in experiment [5], 9.82%; in experiment [6] it was 1.51%. Also, the inhibition in [7] was 3.95%; in experiment [8], 3.59%; in experiment [9], 3.76%; in [10] it was 2.28%.
With `Cc1ccc(Nc2ccnc(Nc3cccc(C(N)=O)c3)n2)cc1O`, the inhibition in [1] is 17.4%; in experiment [2] it was -4.04%; in experiment [3], 0.47%; in [4], 2.33%; in experiment [5] it was 10.8%; in [6], 3.91%. The inhibition was 14.6% in [7], 4.59% in experiment [8], 4.19% in experiment [9] and 3.66% in [10].
Regarding `Oc1cccc(-c2nc(-c3ccccc3)[nH]c2-c2ccncc2)c1`, the inhibition in [1] turned out to be 18.9%; in [2] it was 1.65%; in [3] it was 4.29%; in experiment [4], 10.7%; in experiment [5], 44.9%; in experiment [6] it was 2.02%. In addition, the inhibition worked out at 10.7% in [7], 5.56% in [8], 5.82% in experiment [9] and 3.48% in experiment [10].
For `CCCN1CCCC(c2ccc(Nc3nc(Nc4cc(F)ccc4C(N)=O)c4cc[nH]c4n3)c(OC)c2)C1` (stereo not given), the inhibition in experiment [1] was 4.25%; in [2], 46%; in experiment [3], 79.5%; in experiment [4] it was 58.1%; in experiment [5] it was 84.3%; in [6], 70.3%. The inhibition worked out at 91.3% in experiment [7], 8.06% in experiment [8], 36.5% in experiment [9] and 5.61% in experiment [10].
`COc1cccc(-n2nc(C)c3c(N/N=C(\C)c4ccncc4)ncnc32)c1`: the inhibition in experiment [1] was 9.41%; in [2], -1.66%; in experiment [3], 2.66%; in experiment [4] it was -1.56%; in [5] it was 2.79%; in [6] it was 1.92%. Besides, the inhibition in [7] is 2.01%; in [8], 2.86%; in experiment [9], 1.42%; in [10] it was -1.05%.
Take `CN1CCN(C(=O)c2ccc(NC(=O)Nc3ccc(N(C)c4ccnc(Nc5ccc(CS(C)(=O)=O)cc5)n4)cc3)cc2)CC1`: the inhibition in [1] was 4.51%; in experiment [2] it was -3.22%; in experiment [3], 5.55%; in experiment [4] it was 0.53%; in [5], 9.14%; in experiment [6], 0.8%. Moreover, the inhibition in experiment [7] was found to be 12.4%; in [8] it was 1.77%; in experiment [9], 11.2%; in experiment [10], 2.64%.
Turning to `CS(=O)(=O)Nc1cccc(-c2ccc3c(NC(=O)C4CC4)n[nH]c3c2)c1`, the inhibition in experiment [1] is 9.5%; in experiment [2] it was -3.76%; in experiment [3] it was 0.93%; in experiment [4] it was -0.79%; in [5] it was -0.86%; in experiment [6], 2.2%. Also, the inhibition in experiment [7] was 0.27%; in experiment [8] it was -0.71%; in [9], 1.14%; in [10] it was 2.44%.
For the compound `CN(C)c1cc2c(Nc3ccc4c(cnn4Cc4ccccc4)c3)ncnc2cn1`, the inhibition in experiment [1] was 4.25%; in [2], -0.5%; in experiment [3], 2.06%; in experiment [4], 0.72%; in experiment [5], 0.89%; in experiment [6], 2.84%. In addition, the inhibition came out at 2.39% in experiment [7], 1.31% in [8], 3.41% in [9] and 0.27% in experiment [10].
With `O=C1Nc2ccccc2/C1=C/Nc1ccc2[nH]c(=O)[nH]c2c1`, the inhibition amounted to 12% in experiment [1]; 1.38% in experiment [2]; 6.25% in [3]; 2.76% in experiment [4]; 5.62% in [5]; 4.66% in experiment [6]. Moreover, the inhibition in experiment [7] worked out at 12.5%; in [8] it was 5.93%; in experiment [9] it was 5.63%; in experiment [10], 5.69%.
Consider `NS(=O)(=O)c1ccc(NC=C2C(=O)Nc3ccc4ncsc4c32)cc1`, for which the inhibition in [1] is 71.8%; in experiment [2], 14.2%; in experiment [3] it was 47.4%; in experiment [4], 2.67%; in experiment [5] it was 21.7%; in experiment [6] it was 8.45%. Moreover, the inhibition in [7] is 36.1%; in experiment [8], 11%; in [9], 47.4%; in experiment [10], 7.04%.
Consider `COc1cc(/C=N/Nc2ncnc3c2cnn3C(C)C)ccc1O`, for which the inhibition in experiment [1] was found to be 32.9%; in experiment [2], 0.71%; in experiment [3], 16.1%; in [4], 1.74%; in [5], 19.6%; in experiment [6] it was 2.63%. The inhibition in [7] came to 3.44%; in experiment [8], 1.48%; in experiment [9], 2.57%; in [10], 1.63%.
`COc1cc2ncnc(Nc3ccc4c(cnn4Cc4ccccc4)c3)c2cc1OC`: the inhibition in [1] is 7.35%; in [2] it was -5.38%; in [3], -0.46%; in experiment [4] it was -0.51%; in [5] it was 0.79%; in [6], 0.52%. In addition, the inhibition in experiment [7] was determined as 1.98%; in experiment [8], 2.88%; in experiment [9], 4.22%; in experiment [10] it was 1.19%.
As for `COc1cc2ncn(-c3cc(OCc4ccccc4S(C)(=O)=O)c(C#N)s3)c2cc1OC`, the inhibition in experiment [1] was 8.83%; in [2], 2.2%; in [3], 28%; in [4], 52.5%; in experiment [5], 79%; in experiment [6] it was 2.5%. The inhibition in experiment [7] stood at 6.08%; in experiment [8], 1.98%; in [9] it was 5.43%; in experiment [10] it was 3.11%.

Values taken from ChEMBL document CHEMBL1961873, “Compounds: GSK PKIS; Assays: Nanosyn kinase panel” (2012).
